What is called inhibition is the drop in the measured response relative to a control, in per cent.

Among all 300,000 compounds or so, about 1,500 (0.5%) were called active.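 Rule for the calls: active = inhibition above the mean of all tested compounds plus 3 SD, set per screening campaign (cut at about 17% in these data); inactive = the rest.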 The full list was thinned out, with actives kept by preference.

The test concerns cathepsin L1 (Fasciola hepatica). The test is described as follows: Fasciola hepatica cathepsin L1 inhibitors, primary screen, counter-screen for PFM18AAP inhibitor project, biochemical, QFRET, fluorogenic peptide substrate (AID 1906).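 Note: 0% = plate median of test compound wells and 100% = 1 µM Z-Phe-Ala-diazomethylketone.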 Conditions: recombinant F. hepatica cathepsin L1, Z-Leu-Arg-MCA fluorescence; at 5.96 µM; active compounds read high.
Take `CN(c1ccccc1)S(=O)(=O)c1ccc2[nH]c(=O)[nH]c2c1`: the inhibition is -6.38% (inactive).

Turning to `Cc1cc([N+](=O)[O-])c(NC2CCCCC2)c([N+](=O)[O-])c1`, the inhibition was 5.19% (inactive).

For the compound `CCCCn1c(N)c(N(CC(C)C)C(=O)CSc2ccc([N+](=O)[O-])cc2)c(=O)[nH]c1=O`, the inhibition was 0.91% (inactive).

With `CN(Cc1ccccc1)C(=O)CSc1nc2ccccc2[nH]1`, the inhibition is 2.91% (inactive).

Consider `CCOC(=O)/C(=C\c1ccc([N+](=O)[O-])cc1)C(=O)c1cc(C(C)=O)c(Nc2ccccc2)s1`, for which the inhibition was -2.81% (inactive).

Turning to `COc1ccc(C(C(=O)NC2CCCCC2)N(C(=O)c2snc(C(N)=O)c2N)c2ccccc2OC)cc1` (stereo unspecified), the inhibition is -2.13% (inactive).

With `CCOC(=O)c1ccc(-c2ccc(C(=O)Nc3cccnc3)o2)cc1`, the inhibition is 19% (active).

`CC(=O)c1cc(C#N)c(SCC(=O)C(C)(C)C)nc1C`: the inhibition is 5.58% (inactive).

As for `CC(=O)c1ccccc1NC(=O)CC1(CC(=O)O)CCCCC1`, the inhibition is 2.79% (inactive).

As to `C[C@H](NC(=O)OC(C)(C)C)c1nnc(SCC(=O)Nc2ccc(Br)cc2)o1`, the inhibition is 9.5% (inactive).

Take `Cc1ccc2oc(=O)c3cnn(CC(=O)N(Cc4ccco4)C4CCCCC4)c3c2c1`: the inhibition was 42.9% (active).

In the case of `Cc1oc2c(c1C(=O)N1CCOCC1)C(=O)c1ccccc1C2=O`, the inhibition was 18.4% (active).

On to `CC(=O)N1CCc2c(sc(NC(=O)CCS(=O)(=O)c3ccc(C)cc3)c2C(N)=O)C1`, for which the inhibition is -1.1% (inactive).

Turning to `C#CCOCCOCCOCCNc1nc(N2CCN(C(=O)C([C@@H](C)CC)n3cc(C(N)COC(=O)C(F)(F)F)nn3)CC2)nc(N2CCN(C(=O)[C@H](Cc3ccc(O)cc3)n3cc(C(N)[C@H](C)CC)nn3)CC2)n1` (stereo partly specified), the inhibition is -2.06% (inactive).

For the compound `CCN(C(=O)CN1CCN(Cc2ccccc2)CC1)c1c(N)n(Cc2ccccc2)c(=O)[nH]c1=O`, the inhibition was -1.57% (inactive).

As to `C/C(=N\NC(=O)c1ccc2ccccc2c1)c1cccnc1`, the inhibition is 0.17% (inactive).

Consider `COc1ccc(Cl)cc1NC(=O)CCN1CCOCC1`, for which the inhibition was -1.4% (inactive).

As to `CNC(=O)c1c(NC(NC(=O)c2ccco2)C(=O)c2ccc(Cl)cc2)sc2c1CCCC2` (stereo unspecified), the inhibition is 1.81% (inactive).

Consider `CC(C)C(=O)Nc1c(O)c2ccccc2[nH]c1=O`, for which the inhibition was -1.29% (inactive).

For `CC(N)C12CC3CC(CC(O)(C3)C1)C2` (stereo unspecified), the inhibition was -3.06% (inactive).

Regarding `Cc1cc(C)nc(N(C#N)CC(=O)Nc2ccccc2)n1`, the inhibition was 1.63% (inactive).

As for `CN(C)C(CNC(=O)c1cccc(S(=O)(=O)Nc2ccc(Br)cc2)c1)c1ccco1` (stereo unspecified), the inhibition is -0.56% (inactive).

For the compound `CC(=O)Nc1ccc(S(=O)(=O)N(C)CC(=O)NCCC2=CCCCC2)cc1`, the inhibition is -4.22% (inactive).

Regarding `COc1ccccc1C(CNC(=O)c1cccc(NS(=O)(=O)c2ccc(Br)cc2)c1)N(C)C` (stereo unspecified), the inhibition was 4.17% (inactive).

With `O=C(NCc1ccccc1Cl)C1CCCN1S(=O)(=O)c1ccc(F)cc1` (stereo unspecified), the inhibition is -1.27% (inactive).

`COc1ccc(C(C(=O)NC2CCCCC2)N(C(=O)CCl)c2ccccc2Cl)cc1` (stereo unspecified): the inhibition was 25.3% (active).

The values above are taken from PubChem BioAssay AID1906 (The Scripps Research Institute Molecular Screening Center, 2009).
